ERG Ets-DNA blk – qHTS for Small Molecule Inhibitors of the ERG Ets/DNA interaction | Transcriptional regulator ERG (Homo sapiens), P11308 | fluorescence polarization, His-ERG Ets domain / labelled DNA | Potency, µM (top dose mostly 76.9 µM), hits mostly inhibitors | actives 0.028% (n = 370,000) | AID 624246, 2012; active = well fitted inhibition curve with a large enough effect in the polarisation, with a control signal flat; inconclusive = small, poorly fitted or top-dose-only effect, or effect the other way, or a change in a side signal; inactive = no such curve, though single readings can be large or run the other way; the % refers to the polarisation;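 note: polarization taken with two DNA probes labelled with fluorescein and Texas red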
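His-tagged ERG Ets domain (1 uM in the protein solution; 300mM KCl, 50mM Tris-HCl, 1mM EDTA, 1mM DTT, pH 7.5) received compound, then a probe mix of 5 nM fluorescein-DNA and 100nM Texas-615-DNA. Fluorescence polarization was read for both dyes.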
Giardia killer – Small Molecules that selectively kill Giardia lamblia: qHTS. Giardia lamblia trophozoite viability. activity change, % at 7.66 µM, hits read low. actives 0.15% (n = 340,000). AID 540267, 2011; in the data active = activity change below about -80%; inconclusive = between about -30% and that limit;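 note: parasites exposed to compound for two days anaerobically before the ATP read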
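Luminescence from cellular ATP indicates surviving trophozoites (100 cells/well) following 48 hrs anaerobic compound treatment at 37 deg C; signal develops 15-30 min at room temperature.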
RORg inh – qHTS for inhibitors of ROR gamma transcriptional activity; Drosophila S2 Gal4-RORgamma UAS-luciferase reporter, 20 h; Nuclear receptor ROR-gamma (Mus musculus), P51450; Potency, µM (highest dose often 53.6 µM), most hits filed as inhibitors; AID 2551, 2010; actives 5.4% (n = 310,000); note: nearly all actives have a fitted effect of over 60% in size
Target sequence (P51450 whole entry, looked up, the tested form may be a part): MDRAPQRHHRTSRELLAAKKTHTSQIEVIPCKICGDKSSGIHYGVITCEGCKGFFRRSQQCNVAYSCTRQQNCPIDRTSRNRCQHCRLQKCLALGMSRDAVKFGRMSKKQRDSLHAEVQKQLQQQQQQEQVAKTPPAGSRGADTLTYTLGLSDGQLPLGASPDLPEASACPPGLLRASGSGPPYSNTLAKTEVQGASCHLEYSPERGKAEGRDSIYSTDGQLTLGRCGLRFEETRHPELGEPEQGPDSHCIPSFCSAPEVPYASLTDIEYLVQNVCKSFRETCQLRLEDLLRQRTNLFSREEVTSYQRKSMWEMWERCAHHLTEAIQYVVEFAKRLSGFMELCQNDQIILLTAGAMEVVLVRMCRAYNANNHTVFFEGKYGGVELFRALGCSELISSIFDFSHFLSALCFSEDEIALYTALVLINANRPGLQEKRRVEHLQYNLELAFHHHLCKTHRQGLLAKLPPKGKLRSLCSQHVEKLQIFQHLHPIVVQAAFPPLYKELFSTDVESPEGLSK
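Luciferase reporter read in Schneider cells carrying Gal4-RORγ (mouse) and UAS-Photinus luciferase; cells given compound 1 h before 700 uM copper sulfate induction, then incubated 20 h at ambient temperature.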
VP16 counter – VP16 counterscreen qHTS for inhibitors of ROR gamma transcriptional activity | Drosophila S2 Gal4-VP16 UAS-luciferase, luminescence, 20 h | Potency, µM (series often up to 53.6 µM), hits mostly inhibitors | actives 3.5% (n = 310,000) | AID 2546, 2010;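 note: Gal4-VP16 expression switched on by copper sulfate through the metallothionein promoter; nearly all actives have a fitted effect of over 50% in size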
Integrin act MD – qHTS for Activators of Integrin-Mediated Alleviation for Muscular Dystrophy. alpha7betagal myoblasts, beta-gal FDG fluorescence, 48 h. Potency, µM (titrated, usually from 38.3 µM), most hits filed as activators. actives 0.064% (n = 350,000). AID 624291, 2012; note: nearly all actives have a fitted effect of over 60% in size
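alpha7betagal+/- myoblasts (passage 13, 250/well) treated 48 h at 37C with compounds at 1:260 dilution of DMSO stock. Lysed, then beta-galactosidase activity read as FDG fluorescence (ex 480/em 540) after 30 min, with pre-read for autofluorescence.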
Numbers stand for hits; [ ] = remark or other dose. The sample as a whole holds a higher share of hits than the screen did. Unless noted, calls come from the whole dose curve; as a rule, active = well fitted curve in the direction sought with a large enough effect; inconclusive = small, poorly fitted or top-dose-only effect, or another doubt; inactive = no such curve, though single readings can be large; an effect the other way counts as inactive or inconclusive.

For CC(=O)NCCn1c(SCC#N)nc2ccccc2c1=O the results were ERG Ets-DNA blk inactive, Giardia killer inactive, RORg inh 0.224µM, VP16 counter inactive and Integrin act MD inactive.
`CCCN(Cc1ccccc1)C(=S)Nc1cccc(C(F)(F)F)c1` gave ERG Ets-DNA blk inactive, Giardia killer inactive, RORg inh inactive[10 µM], VP16 counter inconclusive and Integrin act MD inactive.
`Cc1ccc(O)c(NC(=S)NC(=O)Cc2ccc(Cl)cc2)c1` gave ERG Ets-DNA blk inactive, Giardia killer inactive, RORg inh 12.6µM, VP16 counter 11.2µM and Integrin act MD inactive.
`CCC(Cc1ccccc1)NC(=O)C1CCN(S(=O)(=O)c2ccc3c(c2)CC(C)N3C(C)=O)CC1` (centres undefined) gave ERG Ets-DNA blk inactive, Giardia killer inactive, RORg inh inactive, VP16 counter inactive and Integrin act MD inactive.
`CCOC(=O)C1OC1C(=O)N[C@@H](CC(C)C)C(=O)NCCC(C)C` (some centres undefined) gave RORg inh inactive and VP16 counter inactive.
Screening NS(=O)(=O)O returned RORg inh inactive and VP16 counter inactive.
Screening CC(CNC(=O)c1cccnc1)NC(=O)c1cccnc1 (centres undefined) returned RORg inh inactive and VP16 counter inactive.
`Cc1oc2c(c1C(=O)NCc1cccnc1)C(=O)c1ccccc1C2=O` gave ERG Ets-DNA blk inactive, Giardia killer -86, RORg inh inconclusive, VP16 counter 4.5µM and Integrin act MD inactive.
C=CCn1c(-c2ccc(S(=O)(=O)N3CCOCC3)cc2)csc1=Nc1ccccc1 was read as ERG Ets-DNA blk inactive, Giardia killer inactive, RORg inh inactive, VP16 counter 14µM and Integrin act MD inactive.
For Cc1ccc(S(=O)(=O)NCc2c(Cl)cccc2Oc2ccccc2)cc1 the results were ERG Ets-DNA blk inactive, Giardia killer inactive, RORg inh inactive, VP16 counter inactive and Integrin act MD inactive.
CCCN(Cc1ccccc1)C(=S)Nc1ccc(SC(F)F)cc1 was read as ERG Ets-DNA blk inactive, Giardia killer inactive, RORg inh 8.91µM, VP16 counter inconclusive and Integrin act MD inactive.
For COc1ccc(NC(=S)Nc2ncccc2C)cc1OC the results were ERG Ets-DNA blk inactive, Giardia killer inactive, RORg inh 6.31µM, VP16 counter inconclusive and Integrin act MD inactive.
For C=CCC(O)(/C=C/c1ccccc1)c1ccccc1 (centres undefined) the results were RORg inh inactive and VP16 counter inactive.
Cc1cccc(NC(=O)N(Cc2nc3ccccc3c(=O)[nH]2)C2CCCC2)c1 was read as ERG Ets-DNA blk inactive, Giardia killer inactive, RORg inh inactive, VP16 counter inactive and Integrin act MD inactive.
Cc1ccc(C)c(N=Nc2ccc(O)c3ncccc23)c1 was read as ERG Ets-DNA blk inactive, Giardia killer inactive, RORg inh 0.112µM, VP16 counter inactive and Integrin act MD inactive.
`CCCCc1cc(=O)oc2cc(C)cc(O)c12` gave ERG Ets-DNA blk inactive, Giardia killer inactive, RORg inh inconclusive, VP16 counter inconclusive and Integrin act MD inactive.
CCc1ccc(NC(=S)N2CCCC(C(F)(F)F)C2)cc1 (centres undefined) was read as ERG Ets-DNA blk inactive, Giardia killer inactive, RORg inh 13µM, VP16 counter inconclusive and Integrin act MD inactive.
`O=C(CSc1c2c(nc3cc(Cl)ccc13)CCCC2)N1CCN(c2ccccc2F)CC1` gave ERG Ets-DNA blk inactive.
`O=C(NNC(=O)c1ccccc1Cl)c1ccccc1Cl` gave ERG Ets-DNA blk inactive, Giardia killer inactive, RORg inh inactive, VP16 counter inactive and Integrin act MD inactive.
Screening CC1=C(C)CC(C(=O)Nc2ccc3c(c2)OCO3)C(C(=O)O)C1 (centres undefined) returned ERG Ets-DNA blk inactive, Giardia killer inactive, RORg inh inactive, VP16 counter inactive and Integrin act MD inactive.
`Cc1cnc(NC2=NCCC2)s1` gave ERG Ets-DNA blk inactive, Giardia killer inactive, RORg inh 7.08µM, VP16 counter inconclusive and Integrin act MD inactive.
